Data: the supplement of paper PMC6555819

How the values were obtained:
Assay in all cases: PBM binding z-score (relative to random genomic background probes); higher = stronger binding; sequences stand for … in GC…GCGATTGACAGCGTAGAATGAAGG
[1] = system: PPARg:RXRa DBDmut IVT, anti-RXR (DBD mutation: RXRa K156A/R161A, NR concentration 270 nM, RXRa partner concentration 90 nM)
Outline: (§1)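 Scanned fluorescence from custom Agilent 4×180K protein-binding microarrays was regression-normalized. Binding z-scores use random background probes as reference. Ligand-free nuclear receptor dimers were incubated on the arrays for 1 h and detected with antibodies against each partner (one per run).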

[2] = system: PPARg:RXRa IVT, anti-PPARg (NR concentration 270 nM, RXRa partner concentration 90 nM)
Outline: as §1

[3] = system: PPARg DBDmut:RXRa IVT, anti-PPARg (DBD mutation: PPARg1 K132A/R137A, NR concentration 270 nM, RXRa partner concentration 90 nM)
Outline: as §1

[4] = system: PPARg DBDmut IVT, anti-PPARg (DBD mutation: PPARg1 K132A/R137A, NR concentration 270 nM)
Outline: as §1

[5] = system: PPARg homodimer (NR concentration 180 nM)
Outline: as §1

[6] = system: PXR:RXRa (NR concentration 270 nM, RXRa partner concentration 90 nM)
Outline: as §1

[7] = system: PXR homodimer (NR concentration 270 nM)
Outline: as §1

[8] = system: RARa:RXR (NR concentration 270 nM, RXRa partner concentration 90 nM)
Outline: as §1

[9] = system: RARa homodimer (NR concentration 270 nM)
Outline: as §1

[10] = system: RARb:RXRa (NR concentration 270 nM, RXRa partner concentration 90 nM)
Outline: as §1

Row | Sequence | PBM binding z-score [1] | PBM binding z-score [2] | PBM binding z-score [3] | PBM binding z-score [4] | PBM binding z-score [5] | PBM binding z-score [6] | PBM binding z-score [7] | PBM binding z-score [8] | PBM binding z-score [9] | PBM binding z-score [10]
1 | CGAACTCGGTCATTGACAGGACAGTGAATAGTAA | 2.98 | 2.26 | -0.213 | -0.299 | 0.0566 | 0.137 | -0.233 | 0.436 | -0.219 | 2.14
2 | ATCGCTAGGTAAAGATAGTTCAGTGAATGCAAAT | -0.327 | -0.329 | 0.673 | 0.059 | 0.116 | 0.306 | 0.193 | 0.173 | 0.336 | 0.139
3 | TCGAGTAGGTTAGTCGGGACATTCAGCCAACATA | 1.85 | 1.48 | -0.367 | -1.31 | -0.431 | -0.161 | -0.242 | 0.166 | -0.452 | 0.165
4 | CCGACTGGGGCAAAGCTTACCATACTCAGTACGA | 4.39 | 2.85 | -0.291 | -0.457 | 0.119 | -0.708 | -0.701 | -0.665 | -0.639 | 0.229
5 | CTACCAAGGTGAACAAGGTCATTGATTACTATTC | 3.07 | 4.07 | 0.536 | 0.17 | 2.29 | 4.92 | 6.61 | 4.44 | 1.19 | 3.53
6 | ATATGTAGGTTACAGCCGGGTCATTCAGGCTATG | 7.69 | 7.35 | 1.69 | 1.39 | 1.97 | 3.43 | 1.66 | 3.51 | 0.487 | 2.26
7 | CTTCAAAGTTCAACTAAGGTAACGTAAAGCACGC | 0.299 | 1.44 | 1.35 | 1.17 | 3.47 | 5.58 | 4.16 | 4.32 | 2.15 | 5.19
8 | GCTAGTTGGTAAGTAAAAGGTCACACACCGGTCG | 0.354 | 3.04 | -0.0152 | 0.693 | 5.08 | 5.18 | 1.13 | 6.32 | 2.74 | 4.08
9 | CCTACTGGGCCACGAAATGTCATTGATTCAGTGA | 6.24 | 5.34 | 0.216 | -0.527 | 0.759 | -0.308 | -0.533 | 0.0426 | -0.591 | 0.57
10 | ATCTCTAGGTAACCAAGTTGAGTGAATGCCGAAC | 3.51 | 2.64 | 0.787 | 1.26 | 0.031 | -0.00792 | 0.194 | 0.144 | 0.0193 | 0.243
11 | ATCTGTAGGTAACAAGTTCAGTGAAAGAGAGGAC | 2.85 | 2.64 | 1.31 | 0.975 | 1.16 | 1.58 | 0.906 | 1.16 | 0.818 | 1.63
12 | TAGCCTAGGTCATTAAGGGGCCAGTATAGAAAGC | 1.56 | 2.58 | 0.422 | 0.198 | 0.937 | 1.36 | -0.202 | 2.18 | 0.00876 | 3.64
13 | CAAACTAGGTCACGTAAGGTCAAAGTCGAATGAC | 8.55 | 9.19 | 2.78 | 1.76 | 2.46 | 6.83 | 2.57 | 6.43 | 1.84 | 5.38
14 | TAGCCTAGGCCATTCAGGGGCCAGTATAGAAAGC | -0.752 | 0.1 | -0.845 | -0.806 | -0.678 | -0.717 | -0.964 | -0.354 | -0.891 | 0.992
15 | CGTCAAAGTTCAACTTAGGTAACGTAAAGCACGC | -0.00853 | 2.1 | 0.537 | 0.683 | 4.03 | 5.5 | 4.07 | 4.61 | 2.1 | 5.38
16 | CGTGCAAGGTCAGCAGGTCAGTGAAAGCGACGTG | 3.36 | 3.96 | -0.142 | 0.527 | 2.62 | 3.87 | 0.564 | 4.71 | 0.769 | 5.35
17 | TTTAGCAGGCCAGAGGGTCACTCAAGAGGTACGG | -0.256 | 1.03 | -0.784 | -1.27 | 0.57 | 1.55 | -0.341 | 2.18 | -0.62 | 2.05
18 | GGAACGAGGGCAAGGTTGATAGCATCTGTCGACG | 3.31 | 3.93 | 0.295 | -0.611 | 0.79 | 0.705 | -0.0103 | 0.822 | 0.206 | 2.52
19 | AGAATGAGGTTATTAAGATCAGAGAATTGCGGTC | 3.17 | 2.63 | 0.323 | 0.23 | 0.951 | 1 | 0.488 | 1.2 | 0.79 | 1.16
20 | CAAACTAGGTCAAGAGTTCAAAGTCCGCTTCCCG | 8.53 | 8.57 | 5.05 | 5.84 | 7.86 | 6.27 | 10.5 | 6.61 | 2.65 | 4.74
21 | CAAACTAGGTCAAAGTCAAAGTCGGTTTGTGCCA | 8.48 | 8.78 | 4.97 | 3.93 | 1.7 | 1.63 | -0.171 | 2.61 | 0.68 | 4.01
22 | CGTCCAAGGTCAATGCTATGTCAGTGAAAGCATT | 2.87 | 3.43 | -0.154 | 0.266 | 2.06 | 3.61 | 0.424 | 3.88 | 0.262 | 5.07
23 | CCTATTAGTTGACTATAAGGGCAACCGAAGCTCG | 0.032 | 0.399 | 0.358 | 0.398 | 0.891 | 0.229 | 0.676 | 0.501 | 1.22 | 1.25
24 | GCTTACGGGTCAAAGGTGATAGCATGAATAGAAT | 5.42 | 5.3 | 1.11 | 0.857 | 2.81 | 4.78 | -0.0532 | 6.93 | 0.406 | 4.09
25 | TCTTGTAGATCAAAGGTTCAGAAAGCCGAAGCCT | 1.88 | 1.55 | 0.156 | 0.203 | 0.638 | 0.73 | -0.103 | 1.13 | -0.254 | 0.898
